Our source for the outcome and AC50 values is PubChem BioAssay (EPA / NIEHS).

What is called AC50 is the concentration giving half of the maximal activity seen.

“And” between values parts separate entries of the source, which are not always exact repeats. Identical values can stand only once. Results filed as inconclusive are left out. Where a structure was tested more than once in an assay, its records may differ in their call. The source made the active and inactive calls. How the source made its calls: active means hit-call score of the fitted dose curve at least 0.9, where 1 is the maximum; inconclusive means response in the unintended direction; inactive means score below 0.9.

Cytochrome P450 3A4 (Homo sapiens), sequence (P08684 whole entry, looked up): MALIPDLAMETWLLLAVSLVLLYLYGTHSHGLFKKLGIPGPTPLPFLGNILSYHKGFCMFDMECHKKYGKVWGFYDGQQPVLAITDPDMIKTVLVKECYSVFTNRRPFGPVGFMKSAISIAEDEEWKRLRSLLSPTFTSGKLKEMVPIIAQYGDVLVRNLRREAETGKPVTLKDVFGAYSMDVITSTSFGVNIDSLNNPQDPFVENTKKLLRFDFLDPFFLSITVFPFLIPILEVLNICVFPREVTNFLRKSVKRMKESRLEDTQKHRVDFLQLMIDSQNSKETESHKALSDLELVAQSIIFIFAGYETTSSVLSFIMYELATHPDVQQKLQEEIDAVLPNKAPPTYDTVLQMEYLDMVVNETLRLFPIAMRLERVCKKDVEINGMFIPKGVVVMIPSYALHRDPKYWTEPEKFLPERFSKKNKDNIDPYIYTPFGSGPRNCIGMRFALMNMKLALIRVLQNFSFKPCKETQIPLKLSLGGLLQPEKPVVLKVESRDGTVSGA

Read-out in the test: Cytochrome P450 3A4 (Homo sapiens) (UniProt P08684)
The test can be described thus: CLD_CYP3A4_24hr: CellzDirect (CLD) Gene Expression Assay for xenobiotic metabolism (CYP3A4) at 24 hours (AID 2283689). As to the method:
CLD_24hr is a cell-based, multiplexed-readout assay that uses hepatocyte, a human liver primary cell, with measurements taken at 24 hours after chemical dosing in a 96-well plate.CLD_CYP3A4_24hr is one of 16 assay component(s) measured or calculated from the CLD_24hr assay. It is designed to make measurements of mRNA induction, a form of inducible reporter, as detected with chemiluminescence signals by Quantitative Nuclease Protection Assay (qNPA) technology.Data from the assay component CLD_CYP3A4_24hr was analyzed at the endpoint, CLD_CYP3A4_24hr, in the positive analysis fitting direction relative to DMSO as the negative control and baseline of activity. Using a type of inducible reporter, gain-of-signal activity can be used to understand changes in the reporter gene as they relate to the gene CYP3A4. Furthermore, this assay endpoint can be referred to as a primary readout. To generalize the intended target to other relatable targets, this assay endpoint is annotated to the cyp intended target family, where subfamily is xenobiotic metabolism.
Human hepatocyte cultures were treated daily for two consecutive days with fresh dosing solutions containing appropriate concentrations of the 320 ToxCast chemicals (chemical identities were blinded to CellzDirect and other ToxCast collaborators), vehicle control (0.2% DMSO), and positive control inducers as summarized in Table 1. Due to the large number of treatment groups and chemicals examined, the ToxCast chemicals were divided into two groups (spanning two independent cultures of hepatocytes from separate donor preparations (Hu778: ToxCast plates 1 and 2; Hu776: ToxCast plates 3 and 4). Each preparation of human hepatocyte cultures was treated with respective vehicle control, medium only control, set of six positive controls/reference chemicals for the five hepatic receptor pathways, and a subset of eight of the ToxCast chemicals (indoxacarb, pyrithiobac-sodium, norflurazon, cyhalofop-butyl, methomyl, thiram, acetochlor, and propiconazole). These replicate data, coupled with internal replicates designed within the blinded ToxCast chemical library, provided additional data to evaluate interindividual differences between hepatocyte preparations and their potential impact on chemical profiles.Cell morphology and integrity were evaluated using phase-contrast microscopy as an indicator of hepatocyte cell health (Tyson & Green, 1987). Cultures for each treatment group (i.e., media, vehicle [0.2% DMSO], positive control inducers [multiple concentrations], and the ToxCast chemicals [multiple concentrations]) were observed and cell morphology was assessed relative to vehicle control cultures at each harvest time point (0, 6, 24, or 48 h). […] Images were evaluated at the conclusion of the study to assess changes in cell integrity and account for the effects of chemical exposure on uncharacteristic changes in concentration-dependent gene expression profiles. The results from these determinations of apparent cytotoxicity were annotated (yes/no) alongside the corresponding qNPA data for reference.At the conclusion of each treatment period, hepatocyte cultures (96-well) were washed with 1 volume of HBSS, lysed by addition of 25 ul ArrayPlate lysis buffer (HTG, Tucson, AZ), and 70 ul/well of Denaturation Oil, denatured by incubation at 95C for 10 min, and frozen at approximately -70C until analysis by nuclease protection assay (qNPA) (Roberts et al., 2007). For qNPA analysis, cell lysates were thawed at 50C for approximately 30 min, qNPA probes were added, and samples were incubated at 95C for 10 min to begin the detection process by denaturing the target RNA, dissociating the duplexes and secondary structure hybridization. At the conclusion of the hybridization period, S1 nuclease reagent was added to each sample to digest all nonprotected nucleotides at 50C for 60-90 min. […]
For `O=C(O)COc1nc(Cl)c(Cl)cc1Cl`, the molecule was classed as inactive.
As to `CCCN(CCC)c1c([N+](=O)[O-])cc(S(N)(=O)=O)cc1[N+](=O)[O-]`, the AC50 is 11.1 µM (active).
As for `COP(=S)(OC)Oc1nc(Cl)c(Cl)cc1Cl`, the AC50 is 3.97 µM (active).
For the molecule `COC(=O)C(C)Oc1ccc(Oc2ccc(Cl)cc2Cl)cc1` (stereo not given), the result was inactive and the AC50 is 5.43 µM (active).
As to `O=C(O)c1nc(Cl)ccc1Cl`, the molecule was called inactive.
Consider `O=C(Nc1ccccc1)Nc1ccnc(Cl)c1`, for which the molecule was called inactive.
Turning to `CCCCNC(=O)n1c(NC(=O)OC)nc2ccccc21`, the molecule was called inactive.
For `CCCCOC(=O)c1ccccc1C(=O)OCCCC`, the molecule was called inactive.
As for `CCc1nn(C)c(C(=O)NCc2ccc(C(C)(C)C)cc2)c1Cl`, the half-maximal activity concentration (AC50) is 20 µM (active).
Turning to `CC1COC(Cn2cncn2)(c2ccc(Oc3ccc(Cl)cc3)cc2Cl)O1` (stereo not given), the half-maximal activity concentration (AC50) was 1.9 µM (active).
The same measure, in the same setting: to `CCOC(=O)C(Cl)Cc1cc(-n2nc(C)n(C(F)F)c2=O)c(F)cc1Cl` (stereo not given) belongs 20 µM (active).
`CCOc1cc(Oc2ccc(C(F)(F)F)cc2Cl)ccc1[N+](=O)[O-]`: the half-maximal activity concentration (AC50) was 20 µM (active).
For the molecule `COc1nc(NC(C)C)nc(NC(C)C)n1`, the AC50 was 1.9 µM (active).
In the case of `CON(C)C(=O)Nc1ccc(Cl)c(Cl)c1`, the molecule was called inactive.
Same read-out and setting: to `CN(C)C(=S)SSC(=S)N(C)C` belongs “inactive”.
With `COc1cnc(OC)n2nc(NS(=O)(=O)c3c(OCC(F)F)cccc3C(F)(F)F)nc12`, the AC50 is 2.42 µM (active).
With `Cc1ccc(-c2c(Cl)nc(C#N)n2S(=O)(=O)N(C)C)cc1`, the outcome was inactive.
For the molecule `CC1=C(C(=O)Nc2ccccc2)SCCO1`, the concentration at half-maximal activity (AC50) is 6.76 µM (active).
Turning to `CC(C)Oc1cc(-n2nc(C(C)(C)C)oc2=O)c(Cl)cc1Cl`, the AC50 is 1.9 µM (active).
`CNC(=O)ON=CC(C)(C)SC`: the outcome was inactive.
Take `CCOC(=O)CC(SP(=S)(OC)OC)C(=O)OCC` (stereo not given): the molecule was classed as inactive.
As to `C=CC1(C)OC(=O)N(c2cc(Cl)cc(Cl)c2)C1=O` (stereo not given), the outcome was inactive.
As for `C#CCOS(=O)OC1CCCCC1Oc1ccc(C(C)(C)C)cc1` (stereo not given), the half-maximal activity concentration (AC50) is 1.89 µM (active).
Still for that read-out and setting: the value for `COC(=O)N(OC)c1ccccc1COc1ccn(-c2ccc(Cl)cc2)n1` was 3.73 µM (active).
Consider `Cc1c(F)c(F)c(COC(=O)C2C(/C=C(\Cl)C(F)(F)F)C2(C)C)c(F)c1F` (stereo not given), for which the concentration at half-maximal activity (AC50) was 5.74 µM (active).
Take `COc1nc(C)nc(NC(=O)NS(=O)(=O)c2ccccc2CCC(F)(F)F)n1`: the AC50 was 36.7 µM (active) and 5.29 µM (active); the molecule was classed as inactive.
`CCCCNC(=O)OCC#CI`: the outcome was inactive.
Regarding `CCOP(=S)(OCC)SCn1c(=O)oc2cc(Cl)ccc21`, the result was inactive.
Still for that read-out and setting: the value for `CC(C)C1(C)N=C(c2nc3ccccc3cc2C(=O)O)NC1=O` (stereo not given) was “inactive”.
As to `N#CC(CCc1ccc(Cl)cc1)(Cn1cncn1)c1ccccc1` (stereo not given), the AC50 was 1.9 µM (active).
Take `CCON=C(CC)C1=C(O)CC(c2c(C)cc(C)cc2C)CC1=O` (stereo not given): the outcome was inactive.
Regarding `CCCC1COC(Cn2cncn2)(c2ccc(Cl)cc2Cl)O1` (stereo not given), the AC50 is 1.59 µM (active).
Turning to `COc1nc(C)nc(NC(=O)NS(=O)(=O)c2ccccc2Cl)n1`, the outcome was inactive.
Consider `CC(C)(C)c1ccc(CSc2cnn(C(C)(C)C)c(=O)c2Cl)cc1`, for which the half-maximal activity concentration (AC50) was 39.3 µM (active).
Consider `Cc1cc(Cl)ccc1OCC(=O)O`, for which the molecule was classed as inactive.
For the molecule `COC(=O)c1ccccc1C(=O)OC`, the call was inactive.
For `CCNc1nc(Cl)nc(NC(C)C)n1`, the AC50 is 20 µM (active).
Turning to `Oc1ccccc1-c1ccccc1`, the molecule was called inactive.
